Data taken from PubChem BioAssay AID1490 (National Center for Advancing Translational Sciences (NCATS), 2009).
About 11,000 (3.5%) of roughly 310,000 compounds were called active. Inconclusive results (about 4%) are left out. The call rests on the fitted dose curve; in most records, active means well fitted inhibition curve with a large enough effect; inconclusive means small, poorly fitted or top-dose-only effect, or another doubt; inactive means no such curve, though single readings can be large or run the other way. This excerpt belongs to a sample that is enriched for actives.

What follows are compounds tested against 4'-phosphopantetheinyl transferase ffp (Bacillus subtilis) (UniProt Q9F4F7) (assay: qHTS Assay for Inhibitors of Bacillus subtilis Sfp phosphopantetheinyl transferase (PPTase)). Settings: Biochemical Sfp PPTase activity.
Summary of the method: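 Sfp 15 nM + cpd, 15 min RT; start w/ rhodamine-CoA 5 uM, BHQ-2-YbbR 12.5 uM (final); 50 mM Hepes pH 7.6, 10 mM MgCl2, 0.01% NP-40, 0.01% BSA; read 525/598 nm at 0 and 30 min.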
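Further: the enzyme is Sfp with the accession as filed and its product quenches rhodamine fluorescence.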
Potency means the concentration at half of the fitted maximal effect.
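Wherever largest response in the series, negative = inhibition is given: 0% = enzyme reaction without inhibitor and -100% = no enzyme wells.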

Compound | largest response in the series, negative = inhibition | Potency
CC(C)(C)C(=O)CSc1nc2ccccc2o1 | 7.38% (inactive) | –
Cc1cc(C)c(NC(=S)N2CCCC2C(=O)O)c(C)c1 (configuration not stated) | – | 35.5 µM (active)
Cc1ccccc1CN1C[C@@H]2C[C@@H](c3ccc4nsnc4c3)N3CCC[C@@]23C1=O | 7.31% (inactive) | –
Cc1ccc(N/C=C/C(=O)c2ccccc2)cc1C | -6.7% (inactive) | –
Cn1nccc1C(=O)NC1CCCc2c1cnn2-c1ccc(F)cc1F (configuration not stated) | 12.2% (inactive) | –
Cc1cccc(NC(=O)CSCC(=O)Nc2nnc(C3CC3)s2)c1 | -4.58% (inactive) | –
CN(C)S(=O)(=O)c1cccc(-c2nn(-c3ccccc3)cc2/C=C2\SC(=S)N(CC(=O)O)C2=O)c1 | – | 56.2 µM (active)
Fc1ccc(-c2ccc(NCCN3CCOCC3)nn2)cc1 | 19.2% (inactive) | –
COc1ccc(C2/C(=C(/O)c3ccc4c(c3)CC(C)O4)C(=O)C(=O)N2Cc2ccncc2)cc1 (configuration not stated) | -0.196% (inactive) | –
Cc1cccc(-c2cc(=O)c3cc(C)ccc3o2)c1 | – | 3.55 µM (active)
COCOc1cc(OC)ccc1C(=O)/C=C/c1ccc([N+](=O)[O-])cc1 | 0.0276% (inactive) | –
O=C(O)CCCn1cc(NC(=O)COc2cccc(Cl)c2)cn1 | 12.9% (inactive) | –
O=[N+]([O-])c1cc([N+](=O)[O-])c2cccnc2c1O | – | 39.8 µM (active)
COc1cc(/C=C2/C(=O)ON=C2C)ccc1OCc1cccc(F)c1 | -29.4% (inactive) | –
COC(=O)c1cc(NC(=O)c2cccnc2)ccc1N1CCOCC1 | 9.31% (inactive) | –
COc1cc(C=O)c(Br)cc1OCC(=O)NCc1ccccc1 | 11.5% (inactive) | –
CCc1ccc(-n2c(=S)sc3c(=O)n(-c4ccccc4OC)c(=S)[nH]c32)cc1 | -10.9% (inactive) | –
COc1ccc(NC(=O)C2C3CCC(O3)C2C(=O)O)cc1OC (configuration not stated) | -8.26% (inactive) | –
CCCCc1nc(SCC(=O)Nc2nnc(C(C)C)s2)n[nH]1 | 2.56% (inactive) | –
Cc1ccc2nc(Nc3ncc4c(n3)CC(C)(C)CC4=O)nc(C)c2c1 | 4.59% (inactive) | –
O=C1/C(=C/c2ccc3c(c2)OCO3)Oc2cc(OCC(=O)N3CC(O)C[C@H]3C(=O)O)ccc21 (some centres not stated) | 2.62% (inactive) | –
O=[N+]([O-])c1ccc(N(CCO)Cc2ccccc2)c([N+](=O)[O-])c1 | 3.62% (inactive) | –
COc1ccc2cc1Oc1ccc(cc1)C[C@H]1c3cc(c(OC)cc3CCN1C)Oc1c(O)c(OC)cc3c1[C@H](C2)N(C)CC3 | 1.93% (inactive) | –
c1coc(-c2nc3nc4ccccc4n3nc2-c2ccco2)c1 | – | 39.8 µM (active)
c1cnc(N2CCN(c3ccc4ccccc4n3)CC2)nc1 | -3.4% (inactive) | –
O=C(CN1CCN(c2ccc(O)cc2)CC1)Nc1cc(S(=O)(=O)N2CCOCC2)ccc1Cl | – | 79.4 µM (active)
O=C(CNC(=O)c1ccccc1)Oc1ccc([N+](=O)[O-])cc1 | 7.55% (inactive) | –
